According to the supplement of paper PMC4466140:

Each binder was assayed against AgAbp1 (assay: SPOT peptide array binding signal intensity (averaged, normalized) (arbitrary units (background-subtracted, floor 0; scale differs between SH3 domains)); higher = stronger binding of the SH3 domain to the peptide).
Method: (§1)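 GST-tagged SH3 domains from S. cerevisiae (Sc), A. gossypii (Ag), C. albicans (Ca) and S. pombe (Sp) were incubated at 10 ug/ml overnight at 4 C on cellulose SPOT membranes carrying 292 synthetic 15-mer peptides mined from the S. cerevisiae proteome (cysteines replaced by serines). Binding was detected with anti-GST antibody, HRP secondary and chemiluminescence, quantified with Genespotter, and reported as normalized spot intensities averaged over biological replicates.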

Binder	SPOT peptide array binding signal intensity
RSKRLFPVRPMATAH	39.5

The binders below were run against AgBbc1 in the same assay as above.
Method: as §1

Binder	SPOT peptide array binding signal intensity
RSKRLFPVRPMATAH	36.2

What follows are binders tested against AgBem1-D1 in the same assay as above.
Method: as §1

Binder	SPOT peptide array binding signal intensity
RSKRLFPVRPMATAH	89

Each binder was assayed against AgBzz1-D1 in the same assay as above.
Method: as §1

Binder	SPOT peptide array binding signal intensity
RSKRLFPVRPMATAH	13

The binders below were run against AgBzz1-D2 in the same assay as above.
Method: as §1

Binder	SPOT peptide array binding signal intensity
RSKRLFPVRPMATAH	11.5

These binders were tested against AgCyk3 in the same assay as above.
Method: as §1

Binder	SPOT peptide array binding signal intensity
RSKRLFPVRPMATAH	3

Each binder was assayed against AgFus1 in the same assay as above.
Method: as §1

Binder	SPOT peptide array binding signal intensity
RSKRLFPVRPMATAH	190

These binders were tested against AgHof1 in the same assay as above.
Method: as §1

Binder	SPOT peptide array binding signal intensity
RSKRLFPVRPMATAH	3.5

The binders below were run against AgHse1 in the same assay as above.
Method: as §1

Binder	SPOT peptide array binding signal intensity
RSKRLFPVRPMATAH	632

These binders were tested against AgLsb1 in the same assay as above.
Method: as §1

Binder	SPOT peptide array binding signal intensity
RSKRLFPVRPMATAH	3

Each binder was assayed against AgLsb4 in the same assay as above.
Method: as §1

Binder	SPOT peptide array binding signal intensity
RSKRLFPVRPMATAH	51

These binders were tested against AgMyo5 in the same assay as above.
Method: as §1

Binder	SPOT peptide array binding signal intensity
RSKRLFPVRPMATAH	0.5

What follows are binders tested against AgNbp2 in the same assay as above.
Method: as §1

Binder	SPOT peptide array binding signal intensity
RSKRLFPVRPMATAH	218

Each binder was assayed against AgRvs167 in the same assay as above.
Method: as §1

Binder	SPOT peptide array binding signal intensity
RSKRLFPVRPMATAH	4.33

Each binder was assayed against AgSho1 in the same assay as above.
Method: as §1

Binder	SPOT peptide array binding signal intensity
RSKRLFPVRPMATAH	79

The binders below were run against AgSla1-D1-D2 in the same assay as above.
Method: as §1

Binder	SPOT peptide array binding signal intensity
RSKRLFPVRPMATAH	469

What follows are binders tested against AgSla1-D3 in the same assay as above.
Method: as §1

Binder	SPOT peptide array binding signal intensity
RSKRLFPVRPMATAH	10.2

Each binder was assayed against CaAbp1-D1 in the same assay as above.
Method: as §1

Binder	SPOT peptide array binding signal intensity
RSKRLFPVRPMATAH	451

The binders below were run against CaAbp1-D2 in the same assay as above.
Method: as §1

Binder	SPOT peptide array binding signal intensity
RSKRLFPVRPMATAH	414

What follows are binders tested against CaBbc1 in the same assay as above.
Method: as §1

Binder	SPOT peptide array binding signal intensity
RSKRLFPVRPMATAH	128

These binders were tested against CaBem1-D1 in the same assay as above.
Method: as §1

Binder	SPOT peptide array binding signal intensity
RSKRLFPVRPMATAH	7

Each binder was assayed against CaBzz1-D1 in the same assay as above.
Method: as §1

Binder	SPOT peptide array binding signal intensity
RSKRLFPVRPMATAH	53

Each binder was assayed against CaBzz1-D2 in the same assay as above.
Method: as §1

Binder	SPOT peptide array binding signal intensity
RSKRLFPVRPMATAH	51.5

What follows are binders tested against CaCyk3 in the same assay as above.
Method: as §1

Binder	SPOT peptide array binding signal intensity
RSKRLFPVRPMATAH	64.5

Each binder was assayed against CaFus1 in the same assay as above.
Method: as §1

Binder	SPOT peptide array binding signal intensity
RSKRLFPVRPMATAH	402

The binders below were run against CaHof1 in the same assay as above.
Method: as §1

Binder	SPOT peptide array binding signal intensity
RSKRLFPVRPMATAH	≤ 0

These binders were tested against CaHse1 in the same assay as above.
Method: as §1

Binder	SPOT peptide array binding signal intensity
RSKRLFPVRPMATAH	14.2

The binders below were run against CaLsb1 in the same assay as above.
Method: as §1

Binder	SPOT peptide array binding signal intensity
RSKRLFPVRPMATAH	0.5

The binders below were run against CaLsb4 in the same assay as above.
Method: as §1

Binder	SPOT peptide array binding signal intensity
RSKRLFPVRPMATAH	502

Each binder was assayed against CaMyo5 in the same assay as above.
Method: as §1

Binder	SPOT peptide array binding signal intensity
RSKRLFPVRPMATAH	≤ 0

These binders were tested against CaNbp2 in the same assay as above.
Method: as §1

Binder	SPOT peptide array binding signal intensity
RSKRLFPVRPMATAH	366

These binders were tested against CaRvs167 in the same assay as above.
Method: as §1

Binder	SPOT peptide array binding signal intensity
RSKRLFPVRPMATAH	27.8

Each binder was assayed against CaRvs167-3 in the same assay as above.
Method: as §1

Binder	SPOT peptide array binding signal intensity
RSKRLFPVRPMATAH	93.5

These binders were tested against CaSho1 in the same assay as above.
Method: as §1

Binder	SPOT peptide array binding signal intensity
RSKRLFPVRPMATAH	544

What follows are binders tested against CaSla1-D1-D2 in the same assay as above.
Method: as §1

Binder	SPOT peptide array binding signal intensity
RSKRLFPVRPMATAH	95

Each binder was assayed against CaSla1-D3 in the same assay as above.
Method: as §1

Binder	SPOT peptide array binding signal intensity
RSKRLFPVRPMATAH	22

What follows are binders tested against ScAbp1 in the same assay as above.
Method: as §1

Binder	SPOT peptide array binding signal intensity
RSKRLFPVRPMATAH	4

What follows are binders tested against ScBbc1 in the same assay as above.
Method: as §1

Binder	SPOT peptide array binding signal intensity
RSKRLFPVRPMATAH	10

The binders below were run against ScBem1-D1 in the same assay as above.
Method: as §1

Binder	SPOT peptide array binding signal intensity
RSKRLFPVRPMATAH	5

These binders were tested against ScBzz1-D1 in the same assay as above.
Method: as §1

Binder	SPOT peptide array binding signal intensity
RSKRLFPVRPMATAH	1.5

These binders were tested against ScBzz1-D2 in the same assay as above.
Method: as §1

Binder	SPOT peptide array binding signal intensity
RSKRLFPVRPMATAH	2

Each binder was assayed against ScCyk3 in the same assay as above.
Method: as §1

Binder	SPOT peptide array binding signal intensity
RSKRLFPVRPMATAH	216

The binders below were run against ScFus1 in the same assay as above.
Method: as §1

Binder	SPOT peptide array binding signal intensity
RSKRLFPVRPMATAH	255

What follows are binders tested against ScHof1 in the same assay as above.
Method: as §1

Binder	SPOT peptide array binding signal intensity
RSKRLFPVRPMATAH	1

These binders were tested against ScHse1 in the same assay as above.
Method: as §1

Binder	SPOT peptide array binding signal intensity
RSKRLFPVRPMATAH	998

These binders were tested against ScLsb1 in the same assay as above.
Method: as §1

Binder	SPOT peptide array binding signal intensity
RSKRLFPVRPMATAH	14.5

What follows are binders tested against ScLsb2 in the same assay as above.
Method: as §1

Binder	SPOT peptide array binding signal intensity
RSKRLFPVRPMATAH	≤ 0

The binders below were run against ScLsb3 in the same assay as above.
Method: as §1

Binder	SPOT peptide array binding signal intensity
RSKRLFPVRPMATAH	1050

What follows are binders tested against ScLsb4 in the same assay as above.
Method: as §1

Binder	SPOT peptide array binding signal intensity
RSKRLFPVRPMATAH	32.5

The binders below were run against ScMyo3 in the same assay as above.
Method: as §1

Binder	SPOT peptide array binding signal intensity
RSKRLFPVRPMATAH	5.5

Each binder was assayed against ScMyo5 in the same assay as above.
Method: as §1

Binder	SPOT peptide array binding signal intensity
RSKRLFPVRPMATAH	3

Each binder was assayed against ScNbp2 in the same assay as above.
Method: as §1

Binder	SPOT peptide array binding signal intensity
RSKRLFPVRPMATAH	384

The binders below were run against ScPex13 in the same assay as above.
Method: as §1

Binder	SPOT peptide array binding signal intensity
RSKRLFPVRPMATAH	3.5

These binders were tested against ScRvs167 in the same assay as above.
Method: as §1

Binder	SPOT peptide array binding signal intensity
RSKRLFPVRPMATAH	256

What follows are binders tested against ScSho1 in the same assay as above.
Method: as §1

Binder	SPOT peptide array binding signal intensity
RSKRLFPVRPMATAH	661

These binders were tested against ScSla1-D1-D2 in the same assay as above.
Method: as §1

Binder	SPOT peptide array binding signal intensity
RSKRLFPVRPMATAH	212

These binders were tested against ScSla1-D3 in the same assay as above.
Method: as §1

Binder	SPOT peptide array binding signal intensity
RSKRLFPVRPMATAH	34

These binders were tested against SpAbp1-D1 in the same assay as above.
Method: as §1

Binder	SPOT peptide array binding signal intensity
RSKRLFPVRPMATAH	118

The binders below were run against SpBbc1 in the same assay as above.
Method: as §1

Binder	SPOT peptide array binding signal intensity
RSKRLFPVRPMATAH	≤ 0

What follows are binders tested against SpBzz1-D1 in the same assay as above.
Method: as §1

Binder	SPOT peptide array binding signal intensity
RSKRLFPVRPMATAH	142

Each binder was assayed against SpBzz1-D2 in the same assay as above.
Method: as §1

Binder	SPOT peptide array binding signal intensity
RSKRLFPVRPMATAH	0.5

What follows are binders tested against SpCyk3 in the same assay as above.
Method: as §1

Binder	SPOT peptide array binding signal intensity
RSKRLFPVRPMATAH	5.5

These binders were tested against SpHof1 in the same assay as above.
Method: as §1

Binder	SPOT peptide array binding signal intensity
RSKRLFPVRPMATAH	99.2

What follows are binders tested against SpHof1-2 in the same assay as above.
Method: as §1

Binder	SPOT peptide array binding signal intensity
RSKRLFPVRPMATAH	5.5

The binders below were run against SpHof1-3 in the same assay as above.
Method: as §1

Binder	SPOT peptide array binding signal intensity
RSKRLFPVRPMATAH	550

These binders were tested against SpHse1 in the same assay as above.
Method: as §1

Binder	SPOT peptide array binding signal intensity
RSKRLFPVRPMATAH	350

These binders were tested against SpLsb1 in the same assay as above.
Method: as §1

Binder	SPOT peptide array binding signal intensity
RSKRLFPVRPMATAH	3

Each binder was assayed against SpLsb4 in the same assay as above.
Method: as §1

Binder	SPOT peptide array binding signal intensity
RSKRLFPVRPMATAH	624

Each binder was assayed against SpMyo1 in the same assay as above.
Method: as §1

Binder	SPOT peptide array binding signal intensity
RSKRLFPVRPMATAH	1

The binders below were run against SpNbp2 in the same assay as above.
Method: as §1

Binder	SPOT peptide array binding signal intensity
RSKRLFPVRPMATAH	235

The binders below were run against SpPex13 in the same assay as above.
Method: as §1

Binder	SPOT peptide array binding signal intensity
RSKRLFPVRPMATAH	11

Each binder was assayed against SpRvs167 in the same assay as above.
Method: as §1

Binder	SPOT peptide array binding signal intensity
RSKRLFPVRPMATAH	52.2

The binders below were run against SpSla1-D1-D2 in the same assay as above.
Method: as §1

Binder	SPOT peptide array binding signal intensity
RSKRLFPVRPMATAH	1

Each binder was assayed against SpSla1-D3 in the same assay as above.
Method: as §1

Binder	SPOT peptide array binding signal intensity
RSKRLFPVRPMATAH	13
